Measurements as given in PubChem BioAssay (Tox21).
Where “and” joins values, the source holds several entries; their conditions need not be identical. Equal values may be shown once. Records with an inconclusive call do not appear. Where a call stands in place of a potency, no number is given. Some compounds were tested as several samples or in several runs, with calls that do not always agree. Calls of active or inactive are those of the source. Unless noted, calls follow the shape of the dose curve; as a rule, active = well fitted curve in the direction sought with a large enough effect in the repeat runs; inconclusive = weak or mixed curves; inactive = no such curve, though single readings can be large; an effect the other way counts as inactive or inconclusive.

Assays:
[1] = qHTS assay to identify small molecule antagonists of the peroxisome proliferator-activated receptor delta (PPARd) signaling pathway - cell viability counter screen (AID 743213); also: nearly all actives have a fitted effect of over 50% in size; also: potency is read from the fitted curve at half-maximal effect
Outline: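 Agonist-stimulated (L165041, 300 nM final) HEK293H PPARd UAS-bla cells are exposed to compounds for 17 h at 37 C, and ATP-based luminescence (CellTiter-Glo) from the same wells reports cytotoxicity.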

[2] = qHTS assay to identify small molecule agonists of the farnesoid-X-receptor (FXR) signaling pathway - cell viability counter screen (AID 743218); also: nearly all actives have a fitted effect of over 45% in size; also: potency is read from the fitted curve at half-maximal effect
Outline: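 Readout: CellTiter-Glo luminescence, 30 min RT, multiplexed after the FXR-bla FRET reading. HEK 293T FXR-UAS-bla cells received compound 5 h post-plating and were incubated 16 h at 37 C.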

[3] = qHTS assay to identify small molecule antagonists of the farnesoid-X-receptor (FXR) signaling pathway - cell viability counter screen (AID 743221; active = well fitted cell-killing curve with a large enough effect in the repeat runs, not every such curve was filed as active; also: nearly all actives have a fitted effect of over 50% in size; also: potency is read from the fitted curve at half-maximal effect)
Outline: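 Luminescence from CellTiter-Glo measures cytotoxicity in GeneBLAzer FXR-UAS-bla HEK 293T cells. Cells were exposed to compounds with 50 uM chenodeoxycholic acid (final) for 16 h at 37 C, in wells also used for the reporter readout.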

[4] = molecular target: Vitamin D3 receptor (Homo sapiens) (UniProt P11473); assay: qHTS assay to identify small molecule agonists of the vitamin D receptor (VDR) signaling pathway (AID 743222; calls by dose curve)
Sequence of Vitamin D3 receptor (Homo sapiens) (P11473 whole entry, looked up): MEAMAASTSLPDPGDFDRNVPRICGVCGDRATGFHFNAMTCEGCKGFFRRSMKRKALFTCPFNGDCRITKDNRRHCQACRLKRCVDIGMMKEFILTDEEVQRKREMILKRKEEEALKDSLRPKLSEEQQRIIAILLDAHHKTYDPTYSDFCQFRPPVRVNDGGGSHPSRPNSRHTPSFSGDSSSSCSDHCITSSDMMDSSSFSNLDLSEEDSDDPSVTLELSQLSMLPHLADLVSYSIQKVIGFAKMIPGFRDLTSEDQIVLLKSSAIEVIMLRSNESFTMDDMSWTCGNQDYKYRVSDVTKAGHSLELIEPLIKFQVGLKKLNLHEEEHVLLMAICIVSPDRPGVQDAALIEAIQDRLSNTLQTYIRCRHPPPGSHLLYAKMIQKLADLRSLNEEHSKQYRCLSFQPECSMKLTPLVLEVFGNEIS
Outline: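 Following 4 h attachment at 37C, VDR-bla cells (2,000 per well) received DMSO-dissolved compounds or controls. After 16 h incubation, LiveBLAzer B/G FRET substrate was added and fluorescence read 2 h later at room temperature.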

[5] = molecular target: Vitamin D3 receptor (Homo sapiens) (UniProt P11473); assay: qHTS assay to identify small molecule antagonists of the vitamin D receptor (VDR) signaling pathway (AID 743223; active = well fitted inhibition curve with a large enough effect in the signal ratio in the repeat runs, not every such curve was filed as active; the % refers to the signal ratio)
Outline: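 Antagonist mode uses 1alpha,25-dihydroxyvitamin D3 at 3 nM final as stimulus. VDR-bla cells receive compounds in DMSO, incubate 16 h at 37C, then a beta-lactamase FRET substrate for 2 h at room temperature before fluorescence measurement.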

[6] = qHTS assay to identify small molecule agonists of the vitamin D receptor (VDR) signaling pathway - cell viability counter screen (AID 743224); also: series mostly up to about 63 µM; nearly all actives have a fitted effect of over 50% in size
Outline: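 In parallel with the bla FRET readout, cytotoxicity toward VDR-bla cells after 16 h compound exposure was assessed by CellTiter-Glo, with luminescence recorded after a 30 min room-temperature incubation.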

[7] = qHTS assay to identify small molecule antagonists of the vitamin D receptor (VDR) signaling pathway - cell viability counter screen (AID 743225); also: nearly all actives have a fitted effect of over 50% in size; also: potency is read from the fitted curve at half-maximal effect
Outline: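 Read-out: CellTiter-Glo luminescence measured 30 min after reagent addition at room temperature. Cells were VDR-bla HEK 293T exposed 16 h at 37C, 5% CO2, to compound with 3 nM final calcitriol agonist.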

[8] = qHTS assay to identify small molecule agonists of the NFkB signaling pathway - cell viability counter screen (AID 1159515; calls by dose curve; also: nearly all actives have a fitted effect of over 55% in size; also: potency is read from the fitted curve at half-maximal effect)
Outline: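 Plate 2,000 NFkB-bla ME-180 cells/well; incubate overnight. Add compounds, 5 hr at 37 C. Add FRET substrate, 1.5 hr RT. Add CellTiter-Glo, 30 min RT; read luminescence.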

[9] = qHTS assay to identify small molecule agonists of the endoplasmic reticulum stress response signaling pathway (AID 1159516; active = well fitted activation curve with a large enough effect in the signal ratio in the repeat runs, not every such curve was filed as active; the % refers to the signal ratio)
Outline: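 Beta-lactamase expression from the ER stress response element in HeLa reporter cells is quantified with the LiveBLAzer B/G FRET substrate, read at 405 nm excitation after 2 hr at room temperature, following 5 hr compound treatment at 37 C.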

[10] = qHTS assay to identify small molecule agonists of the endoplasmic reticulum stress response signaling pathway - cell viability counter screen (AID 1159517; calls by dose curve; also: nearly all actives have a fitted effect of over 50% in size; also: potency is read from the fitted curve at half-maximal effect)
Outline: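 Steps: seed 1,500 ESRE-bla HeLa cells per well; incubate overnight at 37 C, 5% CO2; add compounds in DMSO for 5 hr; run FRET substrate 2 hr RT; add CellTiter-Glo, wait 30 min, read luminescence.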

[11] = qHTS assay to identify small molecule antagonists of the retinoid-related orphan receptor gamma (ROR-gamma) signaling pathway - cell viability counter screen (AID 1159520); also: nearly all actives have a fitted effect of over 50% in size; also: potency is read from the fitted curve at half-maximal effect
Outline: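 Tet-on ROR gamma CHO cells were given compounds for 2 hr, then doxycycline hyclate at 1 uM final, and incubated 16 hr at 37 C. Viability was measured as ATP content by CellTiter-Glo luminescence.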

[12] = molecular target: Nuclear receptor ROR-gamma (Homo sapiens) (UniProt P51449); assay: qHTS assay to identify small molecule antagonists of the retinoid-related orphan receptor gamma (ROR-gamma) signaling pathway (AID 1159521; also: nearly all actives have a fitted effect of over 50% in size; also: potency is read from the fitted curve at half-maximal effect)
Outline: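 CHO Tet-on RORγ, RORE-luc reporter. Cpd 2 h pre-incubation, then dox hyclate 1 uM final, 16 h, 37 C/5% CO2. ONE-Glo luminescence; decrease = antagonist.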

[13] = qHTS assay to identify small molecule agonists of the AP-1 signaling pathway - cell viability counter screen (AID 1159525; calls by dose curve; also: nearly all actives have a fitted effect of over 55% in size; also: potency is read from the fitted curve at half-maximal effect)
Outline: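 Same-well cytotoxicity counter screen of the Tox21 10K library in ME-180 cells. The readout is ATP-dependent luminescence after 5 h compound treatment. Data are normalised to DMSO and tetra n-octyl ammonium bromide controls.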

[14] = qHTS assay to identify small molecule agonists of the AP-1 signaling pathway (AID 1159526; calls by dose curve)
[15] = molecular target: Retinoic acid receptor RXR-alpha (Homo sapiens) (UniProt P19793); assay: qHTS assay to identify small molecule agonists of the RXR signaling pathway (AID 1159527; calls by dose curve; also: nearly all actives have a fitted effect of over 35% in size; also: potency is read from the fitted curve at half-maximal effect)
Sequence of Retinoic acid receptor RXR-alpha (Homo sapiens) (P19793 whole entry, looked up): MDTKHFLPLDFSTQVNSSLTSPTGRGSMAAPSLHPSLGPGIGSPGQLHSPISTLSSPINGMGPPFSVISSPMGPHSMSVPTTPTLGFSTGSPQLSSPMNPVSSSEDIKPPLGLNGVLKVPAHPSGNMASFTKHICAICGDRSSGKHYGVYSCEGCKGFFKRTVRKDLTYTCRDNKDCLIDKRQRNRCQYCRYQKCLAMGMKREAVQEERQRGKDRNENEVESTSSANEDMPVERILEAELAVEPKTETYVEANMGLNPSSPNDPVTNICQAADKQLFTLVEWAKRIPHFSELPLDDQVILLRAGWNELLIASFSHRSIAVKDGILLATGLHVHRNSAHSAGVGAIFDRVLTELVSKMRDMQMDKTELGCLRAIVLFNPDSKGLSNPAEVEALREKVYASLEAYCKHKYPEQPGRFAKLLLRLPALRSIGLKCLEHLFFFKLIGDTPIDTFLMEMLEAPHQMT
Outline: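 Read-out: beta-lactamase FRET ratio (405 nm excitation, 460 and 530 nm emission) after 2 hr substrate loading at room temperature. Cells were RXR-alpha-UAS-bla HEK 293T treated with compounds for 16 hr in 2% charcoal-stripped FBS medium.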

[16] = qHTS assay to identify small molecule agonists of the RXR signaling pathway - cell viability counter screen (AID 1159529); also: nearly all actives have a fitted effect of over 50% in size; also: potency is read from the fitted curve at half-maximal effect
Outline: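 HEK 293T RXRa-bla cells, 2% CS-FBS; 5 h settle; cpd 16 h 37 C, 5% CO2; CellTiter-Glo 30 min RT, luminescence. Tetraoctyl ammonium bromide as positive control.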

[17] = qHTS assay to identify small molecule antagonists of the retinoid acid receptor (RAR) signaling pathway - cell viability counter screen (AID 1159551); also: nearly all actives have a fitted effect of over 35% in size; also: potency is read from the fitted curve at half-maximal effect
Outline: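 Viability of C3RL4 cells is quantified from ATP by luminescence after 6 h treatment at 37 C with compounds and 1 uM retinol.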

[18] = qHTS assay to identify small molecule antagonists of the retinoic acid receptor (RAR) signaling pathway (AID 1159552; also: nearly all actives have a fitted effect of over 50% in size; also: potency is read from the fitted curve at half-maximal effect)
Outline: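 Cells of the C3RL4 line were seeded, incubated overnight, then dosed with compounds in DMSO followed immediately by retinol (1 uM final). Six hours later luciferase detection reagent went in; signal was measured after 30 min at RT.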

[19] = molecular target: Bile acid receptor (Homo sapiens) (UniProt Q96RI1); assay: qHTS assay to identify small molecule antagonists of the farnesoid-X-receptor (FXR) signaling pathway (AID 743217; active = well fitted inhibition curve with a large enough effect in the signal ratio in the repeat runs, not every such curve was filed as active; the % refers to the signal ratio)
Sequence of Bile acid receptor (Homo sapiens) (Q96RI1 whole entry, looked up): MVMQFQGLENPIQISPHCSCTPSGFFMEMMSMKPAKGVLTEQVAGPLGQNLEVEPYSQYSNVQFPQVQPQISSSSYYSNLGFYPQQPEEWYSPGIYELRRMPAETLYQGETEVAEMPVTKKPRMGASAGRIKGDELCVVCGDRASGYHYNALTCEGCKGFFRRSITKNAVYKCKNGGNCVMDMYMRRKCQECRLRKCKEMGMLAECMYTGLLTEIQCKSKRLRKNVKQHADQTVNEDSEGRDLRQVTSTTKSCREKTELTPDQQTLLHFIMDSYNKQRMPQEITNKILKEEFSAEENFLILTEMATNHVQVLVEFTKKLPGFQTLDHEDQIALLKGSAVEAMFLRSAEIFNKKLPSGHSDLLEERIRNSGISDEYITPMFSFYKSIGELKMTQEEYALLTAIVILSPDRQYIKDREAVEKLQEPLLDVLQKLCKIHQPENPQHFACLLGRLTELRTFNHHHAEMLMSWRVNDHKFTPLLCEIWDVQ
Outline: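 FRET fluorescence after 2 h room-temperature LiveBLAzer loading gives the readout. Prior step: FXR-bla HEK 293T cells, seeded and incubated 5 h, received test compounds plus 50 uM final CDCA for 16 h at 37 °C.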

[20] = molecular target: Bile acid receptor (Homo sapiens) (UniProt Q96RI1); assay: qHTS assay to identify small molecule agonists of the farnesoid-X-receptor (FXR) signaling pathway (AID 743220; active = well fitted activation curve with a large enough effect in the signal ratio in the repeat runs, not every such curve was filed as active; the % refers to the signal ratio)
Outline: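 FXR-UAS-bla HEK 293T cells carrying a UAS-driven beta-lactamase reporter were plated for 5 h at 37C/5% CO2, then exposed to DMSO-dissolved Tox21 10K compounds for 16 h at 37C. A LiveBLAzer B/G FRET substrate was loaded for 2 h at room temperature before fluorescence reading.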

Structure (SMILES)	Potency [1]	Potency [2]	Potency [3]	outcome [4]	Potency [5]	Potency [6]	Potency [7]	Potency [8]	outcome [9]	Potency [10]	Potency [11]	Potency [12]	Potency [13]	Potency [14]	Potency [15]	Potency [16]	Potency [17]	Potency [18]	Potency [19]	outcome [20]
CC[N+](CC)(CC)CC	inactive	inactive	inactive	inactive	inactive	inactive	inactive	inactive	inactive	inactive	inactive	inactive	inactive	inactive	inactive	inactive	inactive			
CC(Cl)(Cl)C(=O)O	inactive	inactive	inactive	inactive	inactive	inactive	inactive	inactive	inactive	inactive	inactive	inactive	inactive	inactive	inactive	inactive	inactive			
Cc1cc(Cl)ccc1OCC(=O)O	inactive	inactive	inactive	inactive	inactive	inactive	inactive	inactive	inactive	inactive	inactive	inactive	inactive	inactive	inactive	inactive	inactive			
Nc1ccc(-c2ccc(N)cc2)cc1	inactive	inactive	inactive	inactive	inactive	inactive	inactive	inactive	inactive	inactive	inactive	inactive	inactive	inactive	inactive	inactive	inactive	inactive		
O=C(O)C(Cl)(Cl)Cl	inactive	inactive	inactive	inactive	inactive	inactive	inactive	inactive	inactive	inactive	inactive	inactive	inactive	inactive	inactive	inactive	inactive	inactive		
CNC	inactive	inactive	inactive	inactive	inactive	inactive	inactive	inactive	inactive	inactive	inactive	inactive	inactive	inactive	inactive	inactive	inactive			
O=P1(N(CCCl)CCCl)NCCCO1 (stereo not drawn)	inactive	inactive	inactive	inactive	inactive	inactive	inactive	inactive	inactive	inactive	inactive	inactive	inactive	inactive	inactive	inactive	inactive		inactive	inactive
CCCC[N+]1(C)CCCC1	inactive	inactive	inactive			inactive	inactive	inactive	inactive	inactive	inactive	inactive	inactive	inactive	inactive	inactive	inactive			
CCCCCCn1cc[n+](C)c1	inactive	inactive	inactive			inactive	inactive	inactive	inactive	inactive	inactive	inactive	inactive	inactive	inactive	inactive	inactive			
CCC[N+]1(C)CCCCC1	inactive	inactive	inactive			inactive	inactive	inactive	inactive	inactive	inactive	inactive	inactive	inactive	inactive	inactive	inactive			
Nc1ccccc1	inactive	inactive	inactive	inactive	inactive	inactive	inactive	inactive	inactive	inactive	inactive	inactive	inactive	inactive	inactive	inactive	inactive			
COCC(=O)N(c1c(C)cccc1C)C(C)C(=O)OC (stereo not drawn)	inactive	inactive	inactive	inactive	inactive	inactive	inactive	inactive	inactive	inactive	inactive	inactive	inactive	inactive	inactive	inactive	inactive	inactive	inactive	inactive
CCCC[N+]1(C)CCCCC1	inactive	inactive	inactive	inactive	inactive	inactive	inactive	inactive	inactive	inactive	inactive	inactive	inactive	inactive	inactive	inactive	inactive			
COc1ccc(N)cc1	inactive	inactive	inactive			inactive	inactive	inactive	inactive	inactive	inactive	inactive	inactive	inactive	inactive	inactive	inactive			
COc1ccccc1N	inactive	inactive	inactive			inactive	inactive	inactive	inactive	inactive	inactive	inactive	inactive	inactive	inactive	inactive	inactive	inactive		
CC[n+]1ccccc1	inactive	inactive	inactive			inactive	inactive	inactive	inactive	inactive	inactive	inactive and 1.71 µM (active)	inactive	inactive	inactive	inactive	inactive and 54 µM (active)			
O=c1[nH]c(=O)n(Cl)c(=O)n1Cl	inactive	inactive	inactive			inactive	inactive	inactive	inactive	inactive	inactive	inactive	inactive	inactive	inactive	inactive	inactive			
O=C(O)CCl	inactive	inactive	inactive	inactive	inactive	inactive	inactive	inactive	inactive	inactive	inactive	inactive	inactive	inactive	inactive	inactive	inactive	inactive		
CCNc1nc(Cl)nc(NCC)n1	inactive	inactive	inactive	inactive	inactive	inactive	inactive	inactive	inactive	inactive	inactive	48.8 µM (active) and inactive	inactive	inactive	inactive and 12.2 µM (active)	inactive	inactive	inactive	inactive	inactive
C[N+](C)(C)Cc1ccccc1	inactive	inactive	inactive	inactive	inactive	inactive	inactive	inactive	inactive	inactive	inactive	inactive	inactive	inactive	inactive	inactive	inactive		inactive	inactive
OCCOc1ccccc1	inactive	inactive	inactive	inactive	inactive	inactive	inactive	inactive	inactive	inactive	inactive	inactive	inactive	inactive	inactive	inactive	inactive	inactive	inactive	inactive
C[C@]12CCC(=O)C=C1CC[C@@H]1[C@@H]2CC[C@]2(C)C(=O)CC[C@@H]12	inactive	inactive	inactive			inactive	inactive	inactive	inactive	inactive	inactive	23.9 µM (active) and inactive	inactive	inactive	inactive	inactive	inactive	47.7 µM (active) and inactive	inactive	inactive
Cc1cc(-c2ccc(N)c(C)c2)ccc1N	inactive	inactive	inactive	inactive	inactive	inactive	inactive	inactive	inactive	inactive	inactive	inactive	inactive	inactive	inactive	inactive	inactive	inactive		
COP(=O)(OC)C(O)C(Cl)(Cl)Cl (stereo not drawn)	inactive	inactive	inactive	inactive		inactive	inactive	inactive	inactive	inactive	inactive	inactive	inactive	inactive	inactive	inactive	inactive	inactive		inactive
C1CCC(NC2CCCCC2)CC1	inactive	inactive	inactive	inactive	inactive	inactive	inactive	inactive	inactive	inactive	inactive	inactive	inactive	inactive	inactive	inactive	inactive	inactive		
Oc1cccc2cccnc12	521 nM (active) and 155 nM (active)	inactive and 949 nM (active)	776 nM [cytotoxic] (active) and inactive	inactive	inactive		inactive and 8.71 µM (active)	inactive and 977 nM (active)	inactive	780 nM (active) and 155 nM (active)	3.44 µM (active) and inactive	774 nM (active) and 864 nM (active) and inactive	1.23 µM (active) and inactive	inactive	inactive	780 nM (active) and 692 nM (active) and inactive	inactive and 7.7 µM (active)			
O=C(O)c1nc(Cl)ccc1Cl	inactive	inactive	inactive			inactive	inactive	inactive	inactive	inactive	inactive	inactive	inactive	inactive	inactive	inactive	inactive			
